The text below walks through data of PubChem BioAssay.

The target in test [1] is Tumor necrosis factor receptor superfamily member 10B (Homo sapiens) (UniProt O14763). The experiment in a line: caspase-8 TRAIL sensitization, hit retest, confirmation, cell-based, NB7+caspase-8, with/without TRAIL, luminescence panel (AID 651596). To be noted: NB7 neuroblastoma + caspase-8, TRAIL sensitization, luminescence viability, with TRAIL, mean of runs, at 10 µM, stronger effect = higher value.

Assay in test [2]: as above
Conditions: NB7 neuroblastoma + caspase-8, without TRAIL, luminescence viability, without TRAIL, mean of runs, at 10 µM; in the data active means activity above about 50%; inactive means the rest.

Tumor necrosis factor receptor superfamily member 10B (Homo sapiens), sequence (O14763 whole entry, looked up): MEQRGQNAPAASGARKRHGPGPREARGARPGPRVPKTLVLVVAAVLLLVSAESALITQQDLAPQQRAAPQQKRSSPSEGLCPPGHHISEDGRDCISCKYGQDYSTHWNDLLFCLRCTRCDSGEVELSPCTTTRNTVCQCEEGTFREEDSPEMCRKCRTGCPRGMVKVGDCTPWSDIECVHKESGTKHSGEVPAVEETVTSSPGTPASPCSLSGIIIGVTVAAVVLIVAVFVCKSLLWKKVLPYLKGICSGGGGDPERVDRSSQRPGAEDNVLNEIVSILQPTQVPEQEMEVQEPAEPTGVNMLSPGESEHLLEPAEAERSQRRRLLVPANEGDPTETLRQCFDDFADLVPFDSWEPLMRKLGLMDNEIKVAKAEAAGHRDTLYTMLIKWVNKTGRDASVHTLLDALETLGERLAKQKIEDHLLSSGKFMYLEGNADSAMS

For the molecule `O=C1c2ccccc2NC(c2ccccc2)N1/N=C/c1ccccc1` (stereo not drawn), the results for the activity in test [1] and in test [2] were 52.5% and 40.1%, respectively.

On to `O=C1CN(C(=O)Cn2ncc(Cl)c(Cl)c2=O)c2ccccc2N1`, for which the activity in test [1] is 99.4%; in test [2], 99.5%.

Turning to `Cc1ccnc(NC(=O)c2ccc(Br)s2)c1`, the activity in test [1] was 52.3%; in test [2], 53%.

Consider `CC(=O)c1cccc(NC(=O)CSc2ccc(-c3ccc4c(c3)OCO4)nn2)c1`, for which the activity in test [1] is 52.1%; in test [2], 50%.

In the case of `Cc1cccc(N2CCN(S(=O)(=O)c3ccc4c(c3)NC(=O)C(C)S4)CC2)c1C` (stereo not drawn), the activity in test [1] was -0.6%; in test [2], -25.6%.

With `CCOc1cc(CNCCc2ccc(S(N)(=O)=O)cc2)ccc1OCc1ccc(Cl)cc1`, the activity in test [1] is 65.4%; in test [2], 84.1%.

`CCOC(=O)c1cnc2c(Cl)c(Cl)ccc2c1N1CCN(C)CC1`: the values for the activity in test [1] and in test [2] were 39.3% and 43%, respectively.

Take `COc1cc(OC)nc(Nc2nc(C(N)Cc3ccc(C(F)(F)F)cc3)cs2)n1` (stereo not drawn): the activity in test [1] amounted to 33.2%; in test [2], 77.7%.

Regarding `COn1c(SC2CCCCC2)nc2ccccc2c1=O`, the activity in test [1] worked out at 60.3%; in test [2] it was 60.1%.

As for `CC(C)(C)c1ccc(-c2cn(-c3ccc(Br)cc3)c3[n+]2CCCS3)cc1`, the values for the activity in test [1] and in test [2] were 71.9% and 55.1%, respectively.

In the case of `C#CCSc1nnc(-c2ccc(C)cc2)o1`, the activity in test [1] is 97.6%; in test [2], 93.2%.

Regarding `Cc1nn(-c2ccccc2Cl)c(Cl)c1/C=N/Nc1cccc(C(=O)O)c1`, the activity turned out to be 68.9% in test [1] and 62.9% in test [2].

With `Cc1ccc2nc(-c3ccccc3)nn2c1`, the activity was 83.9% in test [1] and 80.3% in test [2].

On to `C=C1C(=O)c2sccc2C(c2ccc(OC)c(OC)c2)C1COC(C)=O` (stereo not drawn), for which the activity in test [1] was 98.2%; in test [2] it was 99.2%.

Take `CC(=C/c1ccccc1)/C=N/NC(=O)c1cccs1`: the activity in test [1] came to 56%; in test [2], 51.2%.

For `CCN1CCN(c2ccc(S(=O)(=O)N3CCCCC3)cc2NC(=O)c2ccc([N+](=O)[O-])s2)CC1`, the activity in test [1] was 49.6%; in test [2] it was 54.1%.

As for `CN(C)CCCn1cnc2c(c1=N)C(c1ccccc1)c1ccc3ccccc3c1O2` (stereo not drawn), the figures for the activity in test [1] and in test [2] were 88.5% and 93.6%, respectively.

Turning to `COc1ccc(C(=O)/C=C/Nc2cc(C)ccn2)cc1`, the values for the activity in test [1] and in test [2] were 66.9% and 52.5%, respectively.

Turning to `O=C(CSc1ncnc2nc[nH]c12)c1ccc(Cl)cc1`, the activity in test [1] worked out at 57.6%; in test [2] it was 66%.

Turning to `Oc1ccccc1C=Nc1ccccc1-c1nc2ccccc2[nH]1`, the activity came to 7.4% in test [1] and 1.85% in test [2].

Regarding `COc1ccc(N=C2S/C(=C\c3ccc(Cl)c([N+](=O)[O-])c3)C(=O)N2CCN(C)C)cc1`, the activity in test [1] stood at 65%; in test [2] it was 90.2%.

Turning to `CC(=C/c1ccccc1)/C=N/NC(=O)c1ccccn1`, the activity in test [1] was 87.2%; in test [2] it was 85.2%.

Consider `N=c1c2c(n(Cc3ccc(Cl)c(Cl)c3)c3c1CCC3)CCCC2`, for which the activity was 80.6% in test [1] and 60.1% in test [2].

Regarding `Cc1ccccc1C(=O)Nc1nnc(SCC(=O)NC2CC2)s1`, the figures for the activity in test [1] and in test [2] were 48.7% and 45.2%, respectively.

For `COc1cccc2oc3ccc(C#Cc4ccccn4)cc3c(=O)c12`, the activity in test [1] came out at 71.8%; in test [2], 87.5%.

On to `O=C(/C=C/Nc1ccccc1)c1ccccc1`, for which the activity stood at 63.1% in test [1] and 44.8% in test [2].

Consider `O=C(Nc1ccc2c(c1)OCCO2)c1ccc2nccnc2c1`, for which the activity is 53.5% in test [1] and 50.4% in test [2].

For the molecule `CCOC(=O)c1sc2nc3c(SCC(=O)O)cc(C(=O)c4ccccc4O)cn3c(=O)c2c1C`, the results for the activity in test [1] and in test [2] were 49.1% and 42.5%, respectively.

In the case of `Cc1ccc(-c2nc(N/N=C/c3ccncc3)c3ccccc3n2)cc1`, the figures for the activity in test [1] and in test [2] were 98% and 96.7%, respectively.

Regarding `CCc1ccc(CNC(=O)Cc2ccc(NC(=O)C3=C(C)OCCS3)cc2)cc1`, the activity in test [1] amounted to 58.8%; in test [2], 59%.

Turning to `CCOC(=O)CNC(=O)CSc1nnc(NC(=O)c2ccc(C)cc2)s1`, the activity was 94.5% in test [1] and 92.5% in test [2].

`O=C(NOCc1ccccc1)c1ccc(Cl)cc1`: the activity in test [1] is 45.1%; in test [2], 43.2%.

As to `CC(C)(C)Nc1ncnc2c1cnn2-c1ccccc1`, the figures for the activity in test [1] and in test [2] were 73.8% and 69.5%, respectively.

As for `Cc1cc(C(=O)Nc2sc3c(c2C#N)CCCC3)no1`, the activity in test [1] amounted to 53%; in test [2], 52.5%.
